In the supplement of paper PMC10849652:
Targets with a hit are over-represented here; the source holds about 8,800 in all. About 0.5% of all pairs of compound and target were hits.

Legend:
Experiment in all cases: log2 fold change, soluble protein after heating vs DMSO (PISA); higher = thermal stabilisation; K562 lysate, 10 uM; active = over 0.2 and 3.5 SD of the protein, either way, in both replicates (recomputed)
[1] = compound: C=CC(=O)N1CCC[C@@H](n2nc(-c3ccc(Oc4ccccc4)cc3)c3c(N)ncnc32)C1 [ibrutinib]
Summary of the method: (§1)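 Log-two fold change in thermal stability relative to solvent controls is reported from duplicates. For each sample, crude K562 extract from dounce-homogenised pellets in PBS pH 7.4 with 1 mM MgCl2, at 1 mg/mL protein, was treated with 10 μM compound for 30 min. Aliquots heated for 3 min across 48°C-58°C were pooled, brought to 0.5% NP-40 at 4°C and cleared at 21,000xg for 90 min. The supernatant was quantified by TMTpro 16plex LC-MS/MS with channel sums equalised.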

[2] = compound: CC(=O)c1cnc2ccc(-c3cc(Cl)c(O)c(Cl)c3)nc2c1N[C@H]1CC[C@H](CN(C)C)CC1
Summary of the method: as §1

[3] = compound: CC(C)(C)Cn1c(N)nc2ccc(-c3[nH]c(C(C)(C)C)nc3-c3ccc(F)cc3)nc21 [ralimetinib]
Summary of the method: as §1

[4] = compound: CC(C)(O)CC(=O)NCCn1ccc2ncnc(Nc3ccc(Oc4cccc(C(F)(F)F)c4)c(Cl)c3)c21
Summary of the method: as §1

[5] = compound: CC(C)C1=C2N=C(C=C(N2N=C1)NCC3=CC=CC=C3)NCCCCCCN
Summary of the method: as §1

[6] = compound: CC1=C(C(CC(=O)N1)C2=CC=C(C=C2)C(F)(F)F)C(=O)NC3=C(C=C4C(=C3)C=NN4)F
Summary of the method: as §1

[7] = compound: CC1=C(C2=C(C=C1)C(=O)C3=CC=CC=C3N2CCCN)C
Summary of the method: as §1

[8] = compound: CC1=C(C=C(C=C1)NC(=O)C2=CC(=CC=C2)C(C)(C)C#N)NC3=CC4=C(C=C3)N=CN(C4=O)C
Summary of the method: as §1

[9] = compound: CC1=C(C=C(C=C1)NC(=O)C2=CC(=CC=C2)N(C)C)NC(=O)C3=CC=C(C=C3)O
Summary of the method: as §1

[10] = compound: CC1=CC=C(C=C1)SC2=C3C=C(SC3=CN=C2)C(=O)N
Summary of the method: as §1

[11] = compound: CCCS(=O)(=O)Nc1ccc(F)c(C(=O)c2c[nH]c3ncc(-c4ccc(Cl)cc4)cc23)c1F [vemurafenib]
Summary of the method: as §1

[12] = compound: CCCS(=O)(=O)Nc1ccc(F)c(C(=O)c2c[nH]c3ncc(Cl)cc23)c1F
Summary of the method: as §1

[13] = compound: CCN(CCCOc1ccc2c(Nc3cc(CC(=O)Nc4cccc(F)c4)[nH]n3)ncnc2c1)CCOP(=O)(O)O [barasertib]
Summary of the method: as §1

[14] = compound: CC[C@@H]1C(=O)N(C)c2cnc(Nc3ccc(C(=O)NC4CCN(C)CC4)cc3OC)nc2N1C1CCCC1
Summary of the method: as §1

[15] = compound: CC[C@@H]1C(=O)N(C)c2cnc(Nc3ccc(C(=O)N[C@H]4CC[C@H](N5CCN(CC6CC6)CC5)CC4)cc3OC)nc2N1C(C)C [volasertib]
Summary of the method: as §1

[16] = compound: CCn1c(C(=O)N(C2CC2)C2CC2)cc2c3c(ncn3C)c(Nc3cc(C)n(C)n3)nc21
Summary of the method: as §1

[17] = compound: CCn1cc(-c2ccnc3[nH]c(-c4cccc(CN(C)C)c4)cc23)c(-c2ccc(NC(=O)N(C)C)cc2)n1
Summary of the method: as §1

[18] = compound: CN1CCC(CNc2ccc3ncc(-c4cccc(OC(F)(F)F)c4)n3n2)CC1
Summary of the method: as §1

[19] = compound: CN1CCN(CCOc2cc(OC3CCOCC3)c3c(Nc4c(Cl)ccc5c4OCO5)ncnc3c2)CC1 [saracatinib]
Summary of the method: as §1

[20] = compound: CN1CCN(c2nc(C3=C(c4c[nH]c5ccccc45)C(=O)NC3=O)c3ccccc3n2)CC1 [sotrastaurin]
Summary of the method: as §1

Measured: log2 fold change

MOSPD2 (UniProt Q8NHP6)
Chain of UniProt Q8NHP6 (Q8NHP6 whole entry, looked up): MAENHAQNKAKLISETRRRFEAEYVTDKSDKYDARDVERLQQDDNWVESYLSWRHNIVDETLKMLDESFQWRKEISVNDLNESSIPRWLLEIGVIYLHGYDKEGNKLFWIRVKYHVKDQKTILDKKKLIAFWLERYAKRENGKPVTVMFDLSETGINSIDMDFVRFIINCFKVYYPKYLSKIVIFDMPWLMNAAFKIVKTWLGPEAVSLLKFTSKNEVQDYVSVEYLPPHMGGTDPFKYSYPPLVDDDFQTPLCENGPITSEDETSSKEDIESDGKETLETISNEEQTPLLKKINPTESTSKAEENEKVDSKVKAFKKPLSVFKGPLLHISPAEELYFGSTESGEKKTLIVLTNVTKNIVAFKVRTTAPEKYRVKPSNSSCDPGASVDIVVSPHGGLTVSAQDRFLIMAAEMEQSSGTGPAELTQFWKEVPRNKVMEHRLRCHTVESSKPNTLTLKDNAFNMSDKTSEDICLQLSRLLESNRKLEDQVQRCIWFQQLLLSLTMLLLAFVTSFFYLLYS
inactive: [1] -0.023 | [2] 0.019 | [3] 0.023 | [4] 0.067 | [5] 0.028 | [6] -0.049 | [7] 0.009 | [8] -0.037 | [9] -0.012 | [10] 0.017 | [11] 0.003 | [12] 0.008 | [13] -0.007 | [14] 0.158 | [15] -0.014 | [16] 0.039 | [17] -0.054 | [18] 0.004 | [19] 0.043 | [20] 0.076

MAD2L1BP isoform 3 (UniProt Q15013)
Chain of UniProt Q15013 (Q15013 whole entry, looked up): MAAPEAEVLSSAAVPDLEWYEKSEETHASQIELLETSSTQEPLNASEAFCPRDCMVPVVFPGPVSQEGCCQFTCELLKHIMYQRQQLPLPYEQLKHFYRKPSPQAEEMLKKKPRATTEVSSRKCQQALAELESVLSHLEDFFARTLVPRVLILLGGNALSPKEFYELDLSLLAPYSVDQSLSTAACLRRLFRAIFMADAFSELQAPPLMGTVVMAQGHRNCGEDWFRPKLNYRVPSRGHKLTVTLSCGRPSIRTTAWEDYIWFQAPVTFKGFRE
inactive: [1] -0.016 | [2] -0.099 | [3] 0.038 | [4] 0.015 | [5] -0.037 | [6] 0.107 | [7] -0.054 | [8] 0.005 | [9] -0.011 | [10] -0.05 | [11] 0.003 | [12] 0.009 | [13] 0.054 | [14] -0.076 | [15] -0.042 | [16] 0.022 | [17] 0 | [18] 0.03 | [19] 0.021 | [20] 0.01

LRWD1 (UniProt Q9UFC0)
inactive: [1] 0.082 | [2] -0.009 | [3] 0.004 | [4] 0 | [5] 0.035 | [6] 0.015 | [7] -0.004 | [8] 0 | [9] 0.032 | [10] 0.04 | [11] 0.009 | [12] -0.013 | [13] -0.021 | [14] -0.016 | [15] -0.017 | [16] 0.023 | [17] -0.003 | [18] 0.036 | [19] 0.025 | [20] 0.03

LYSMD3 (UniProt Q7Z3D4)
Chain of UniProt Q7Z3D4 (Q7Z3D4 whole entry, looked up): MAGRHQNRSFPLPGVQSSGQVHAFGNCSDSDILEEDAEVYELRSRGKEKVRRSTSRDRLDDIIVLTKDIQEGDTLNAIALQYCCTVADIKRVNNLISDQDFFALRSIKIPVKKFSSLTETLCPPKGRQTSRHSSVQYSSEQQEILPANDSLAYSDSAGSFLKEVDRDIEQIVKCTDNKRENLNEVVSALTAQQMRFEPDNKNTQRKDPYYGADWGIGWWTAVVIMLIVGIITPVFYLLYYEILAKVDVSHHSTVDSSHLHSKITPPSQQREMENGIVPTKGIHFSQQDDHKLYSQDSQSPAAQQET
inactive: [1] 0.098 | [2] -0.072 | [3] 0.003 | [4] -0.046 | [5] -0.045 | [6] -0.099 | [7] -0.003 | [8] 0.034 | [9] 0.005 | [10] -0.01 | [11] 0.025 | [12] -0.05 | [13] -0.003 | [14] 0.074 | [15] 0.056 | [16] -0.013 | [17] -0.094 | [18] 0.235 | [19] 0.056 | [20] 0.002

KIF11 (UniProt P52732)
inactive: [1] 0.005 | [2] -0.003 | [3] 0.029 | [4] 0.01 | [5] 0.007 | [6] 0.005 | [7] 0.01 | [8] -0.019 | [9] 0.014 | [10] 0.015 | [11] -0.027 | [12] 0.003 | [13] 0.023 | [14] -0.011 | [15] -0.024 | [16] 0.025 | [17] -0.055 | [18] 0.018 | [19] 0.023 | [20] 0.026

MGAT5 (UniProt Q09328)
Chain of UniProt Q09328 (Q09328 whole entry, looked up): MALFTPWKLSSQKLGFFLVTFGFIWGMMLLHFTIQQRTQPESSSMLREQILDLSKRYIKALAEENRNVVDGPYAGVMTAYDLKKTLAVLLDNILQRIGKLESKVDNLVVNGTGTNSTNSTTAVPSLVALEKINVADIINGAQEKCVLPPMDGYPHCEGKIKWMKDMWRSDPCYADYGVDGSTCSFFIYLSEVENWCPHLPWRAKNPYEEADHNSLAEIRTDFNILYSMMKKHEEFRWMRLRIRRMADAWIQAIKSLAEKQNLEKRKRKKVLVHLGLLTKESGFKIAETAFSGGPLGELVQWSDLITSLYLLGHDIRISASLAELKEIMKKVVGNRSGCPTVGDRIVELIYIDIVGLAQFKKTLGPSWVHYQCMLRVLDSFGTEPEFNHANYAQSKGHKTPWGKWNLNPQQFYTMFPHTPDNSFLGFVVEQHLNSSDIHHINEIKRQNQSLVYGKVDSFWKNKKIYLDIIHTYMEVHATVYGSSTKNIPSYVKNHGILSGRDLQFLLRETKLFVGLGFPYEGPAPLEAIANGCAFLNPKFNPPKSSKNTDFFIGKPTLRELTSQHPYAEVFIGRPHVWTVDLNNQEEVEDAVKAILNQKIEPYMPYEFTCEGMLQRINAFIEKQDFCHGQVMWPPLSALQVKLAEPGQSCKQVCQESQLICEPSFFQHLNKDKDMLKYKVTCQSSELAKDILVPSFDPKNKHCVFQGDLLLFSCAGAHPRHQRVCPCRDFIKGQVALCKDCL
inactive: [1] 0.038 | [2] 0.014 | [3] 0.001 | [4] 0.039 | [5] -0.045 | [6] -0.084 | [7] 0.005 | [8] -0.002 | [9] -0.004 | [10] 0.014 | [11] -0.254 | [12] -0.07 | [13] 0.062 | [14] -0.08 | [15] -0.065 | [16] 0.021 | [17] 0.094 | [18] -0.138 | [19] -0.036 | [20] 0.002

KNOP1 (UniProt Q1ED39)
inactive: [1] -0.079 | [2] -0.096 | [3] -0.096 | [4] -0.133 | [5] -0.031 | [6] 0.052 | [7] -0.114 | [8] 0.155 | [9] -0.033 | [10] -0.118 | [11] -0.285 | [12] 0.026 | [13] -0.014 | [14] 0.315 | [15] 0.056 | [16] -0.161 | [17] 0.016 | [18] 0.012 | [19] -0.029 | [20] -0.063

MARK2 (UniProt E9PC69)
inactive: [1] 0.139 | [2] -0.053 | [3] 0.014 | [4] -0.004 | [5] 0.015 | [6] -0.012 | [7] -0.063 | [8] 0.024 | [9] 0.045 | [10] 0.012 | [11] 0.015 | [12] -0.005 | [13] 0.027 | [14] 0 | [15] 0.028 | [16] -0.015 | [17] -0.013 | [18] -0.22 | [19] 0.021 | [20] -0.026

LARS (UniProt Q9P2J5)
Chain of UniProt Q9P2J5 (Q9P2J5 whole entry, looked up): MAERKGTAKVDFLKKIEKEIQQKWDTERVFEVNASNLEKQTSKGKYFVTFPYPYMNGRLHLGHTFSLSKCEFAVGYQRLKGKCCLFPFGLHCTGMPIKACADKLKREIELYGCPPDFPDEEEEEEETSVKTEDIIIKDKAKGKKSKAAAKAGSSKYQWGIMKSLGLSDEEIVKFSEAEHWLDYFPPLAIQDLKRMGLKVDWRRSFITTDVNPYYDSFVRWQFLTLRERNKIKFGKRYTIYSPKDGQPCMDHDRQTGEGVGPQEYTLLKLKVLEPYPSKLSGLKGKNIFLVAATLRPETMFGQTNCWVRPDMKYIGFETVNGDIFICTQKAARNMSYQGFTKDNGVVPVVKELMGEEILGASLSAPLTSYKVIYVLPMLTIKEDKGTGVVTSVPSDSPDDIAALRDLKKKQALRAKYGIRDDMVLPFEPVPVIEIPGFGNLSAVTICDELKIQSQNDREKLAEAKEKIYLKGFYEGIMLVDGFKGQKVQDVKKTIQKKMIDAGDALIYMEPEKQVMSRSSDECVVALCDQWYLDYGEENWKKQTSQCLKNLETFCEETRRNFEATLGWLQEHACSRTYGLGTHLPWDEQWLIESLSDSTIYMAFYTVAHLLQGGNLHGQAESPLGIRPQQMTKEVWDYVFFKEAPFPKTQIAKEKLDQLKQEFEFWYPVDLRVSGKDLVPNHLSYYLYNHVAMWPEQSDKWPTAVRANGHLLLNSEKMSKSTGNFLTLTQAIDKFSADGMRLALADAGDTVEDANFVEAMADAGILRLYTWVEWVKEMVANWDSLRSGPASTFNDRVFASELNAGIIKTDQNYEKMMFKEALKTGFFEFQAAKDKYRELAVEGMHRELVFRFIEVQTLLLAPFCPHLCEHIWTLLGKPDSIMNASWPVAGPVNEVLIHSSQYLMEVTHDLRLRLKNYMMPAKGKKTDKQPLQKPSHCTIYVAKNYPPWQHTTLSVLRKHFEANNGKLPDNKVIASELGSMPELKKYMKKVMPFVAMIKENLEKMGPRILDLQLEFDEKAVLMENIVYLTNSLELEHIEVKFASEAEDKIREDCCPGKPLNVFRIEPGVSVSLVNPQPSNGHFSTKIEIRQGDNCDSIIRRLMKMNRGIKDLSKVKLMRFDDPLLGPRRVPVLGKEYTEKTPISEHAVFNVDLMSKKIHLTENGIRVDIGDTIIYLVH
inactive: [1] -0.021 | [2] -0.003 | [3] 0.023 | [4] 0.048 | [5] 0.021 | [6] -0.001 | [7] -0.017 | [8] -0.041 | [9] 0.029 | [10] 0.022 | [11] -0.005 | [12] 0.006 | [13] 0.006 | [14] -0.069 | [15] -0.063 | [16] 0.045 | [17] 0.008 | [18] -0.058 | [19] -0.023 | [20] -0.002

MAP2K5 (UniProt Q13163)
Chain of UniProt Q13163 (Q13163 whole entry, looked up): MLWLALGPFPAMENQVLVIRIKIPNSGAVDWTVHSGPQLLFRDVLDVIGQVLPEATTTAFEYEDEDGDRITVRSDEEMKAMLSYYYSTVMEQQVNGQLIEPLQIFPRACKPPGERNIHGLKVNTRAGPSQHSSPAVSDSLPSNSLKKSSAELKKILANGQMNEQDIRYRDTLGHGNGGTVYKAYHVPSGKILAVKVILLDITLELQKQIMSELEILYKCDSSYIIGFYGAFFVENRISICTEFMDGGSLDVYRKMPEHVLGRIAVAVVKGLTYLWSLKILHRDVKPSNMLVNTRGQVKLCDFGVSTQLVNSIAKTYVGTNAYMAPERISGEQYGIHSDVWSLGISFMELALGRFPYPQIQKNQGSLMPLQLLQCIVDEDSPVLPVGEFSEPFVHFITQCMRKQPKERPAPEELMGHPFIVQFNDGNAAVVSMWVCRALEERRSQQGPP
inactive: [1] 0.007 | [2] -0.013 | [3] 0.103 | [4] -0.075 | [5] -0.078 | [6] -0.037 | [7] -0.208 | [8] 0.235 | [9] 0.052 | [10] -0.211 | [11] 0.207 | [12] 0.302 | [13] 0.019 | [14] -0.148 | [15] -0.311 | [16] -0.144 | [17] 0.15 | [18] -0.029 | [19] -0.079 | [20] 0.014

MIF (UniProt P14174)
Chain of UniProt P14174 (P14174 whole entry, looked up): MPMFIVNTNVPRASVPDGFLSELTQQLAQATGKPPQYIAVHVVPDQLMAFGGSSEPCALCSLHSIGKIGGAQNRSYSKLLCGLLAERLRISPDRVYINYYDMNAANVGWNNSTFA
inactive: [1] 0.101 | [2] -0.057 | [3] -0.002 | [4] 0.01 | [5] 0.003 | [6] -0.095 | [7] 0.009 | [8] -0.004 | [9] -0.019 | [10] 0.049 | [11] 0.025 | [12] -0.047 | [13] -0.02 | [14] 0 | [15] -0.025 | [16] 0.021 | [17] -0.274 | [18] 0.084 | [19] 0.002 | [20] 0.002

MICU1 isoform 3 (UniProt Q9BPX6)
active: [17] 0.234 | [18] -0.422
inactive: [1] -0.011 | [2] -0.021 | [3] 0.023 | [4] 0.001 | [5] -0.02 | [6] 0 | [7] 0.013 | [8] -0.028 | [9] 0.038 | [10] 0.019 | [11] -0.055 | [12] -0.004 | [13] 0.094 | [14] 0.002 | [15] -0.005 | [16] 0.091 | [19] 0.006 | [20] 0.044

MORF4L1 isoform 2 (UniProt Q9UBU8)
inactive: [1] -0.038 | [2] -0.012 | [3] 0.011 | [4] -0.062 | [5] 0.019 | [6] -0.034 | [7] -0.089 | [8] 0.01 | [9] 0.003 | [10] 0.021 | [11] 0.034 | [12] -0.017 | [13] 0.007 | [14] 0.016 | [15] 0 | [16] -0.005 | [17] -0.036 | [18] 0.131 | [19] 0.038 | [20] 0.019

LETM1 (UniProt O95202)
active: [18] -0.287
inactive: [1] -0.006 | [2] -0.001 | [3] 0.007 | [4] 0.002 | [5] 0.045 | [6] -0.026 | [7] 0.026 | [8] 0.036 | [9] 0 | [10] 0.037 | [11] 0.029 | [12] 0.005 | [13] -0.015 | [14] -0.012 | [15] 0.01 | [16] -0.015 | [17] 0.08 | [19] -0.002 | [20] -0.014

MLST8 (UniProt Q9BVC4)
inactive: [1] 0 | [2] 0.011 | [3] -0.038 | [4] 0.021 | [5] 0.063 | [6] -0.042 | [7] -0.021 | [8] -0.003 | [9] 0.044 | [10] 0.023 | [11] 0.025 | [12] 0.029 | [13] 0.074 | [14] 0.026 | [15] -0.009 | [16] 0.023 | [17] -0.03 | [18] 0.012 | [19] 0.075 | [20] -0.045

KIF15 (UniProt Q9NS87)
Chain of UniProt Q9NS87 (Q9NS87 whole entry, looked up): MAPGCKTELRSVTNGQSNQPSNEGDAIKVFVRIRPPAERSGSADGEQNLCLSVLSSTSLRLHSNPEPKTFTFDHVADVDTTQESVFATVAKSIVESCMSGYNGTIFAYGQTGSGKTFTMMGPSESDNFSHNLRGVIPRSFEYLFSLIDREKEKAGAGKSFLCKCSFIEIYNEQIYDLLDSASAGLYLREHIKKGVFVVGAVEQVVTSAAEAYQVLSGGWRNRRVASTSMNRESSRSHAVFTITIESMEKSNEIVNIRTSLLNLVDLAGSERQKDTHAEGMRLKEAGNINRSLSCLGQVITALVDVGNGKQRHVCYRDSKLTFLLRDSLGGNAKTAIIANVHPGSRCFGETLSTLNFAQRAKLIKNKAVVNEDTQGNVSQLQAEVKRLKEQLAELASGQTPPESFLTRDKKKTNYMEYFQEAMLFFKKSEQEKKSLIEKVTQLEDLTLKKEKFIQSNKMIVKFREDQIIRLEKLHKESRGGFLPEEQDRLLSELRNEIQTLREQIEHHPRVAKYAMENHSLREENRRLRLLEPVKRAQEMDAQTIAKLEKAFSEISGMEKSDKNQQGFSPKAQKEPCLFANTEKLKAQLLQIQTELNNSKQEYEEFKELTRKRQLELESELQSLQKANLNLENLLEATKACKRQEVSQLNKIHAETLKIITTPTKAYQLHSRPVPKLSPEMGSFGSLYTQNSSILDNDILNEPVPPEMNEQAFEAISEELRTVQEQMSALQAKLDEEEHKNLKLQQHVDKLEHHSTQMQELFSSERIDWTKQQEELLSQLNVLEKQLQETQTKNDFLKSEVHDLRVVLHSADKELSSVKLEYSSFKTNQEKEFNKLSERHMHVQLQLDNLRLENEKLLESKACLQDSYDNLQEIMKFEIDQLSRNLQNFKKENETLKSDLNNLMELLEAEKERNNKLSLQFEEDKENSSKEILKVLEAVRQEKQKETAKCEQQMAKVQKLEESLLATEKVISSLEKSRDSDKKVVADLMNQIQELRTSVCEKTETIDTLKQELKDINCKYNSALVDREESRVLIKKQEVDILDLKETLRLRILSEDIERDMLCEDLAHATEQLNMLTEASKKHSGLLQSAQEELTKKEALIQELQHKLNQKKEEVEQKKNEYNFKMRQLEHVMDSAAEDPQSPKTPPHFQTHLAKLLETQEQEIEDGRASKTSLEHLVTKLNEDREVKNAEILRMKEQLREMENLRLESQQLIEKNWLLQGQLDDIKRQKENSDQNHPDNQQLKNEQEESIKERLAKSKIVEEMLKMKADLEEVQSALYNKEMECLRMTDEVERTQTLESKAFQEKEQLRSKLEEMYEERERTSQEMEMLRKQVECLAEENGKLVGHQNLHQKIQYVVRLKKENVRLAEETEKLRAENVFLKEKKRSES
inactive: [1] -0.017 | [2] 0.006 | [3] 0.008 | [4] -0.022 | [5] 0.01 | [6] 0.022 | [7] -0.027 | [8] 0.02 | [9] 0.036 | [10] -0.015 | [11] -0.01 | [12] 0.045 | [13] 0.016 | [14] -0.018 | [15] -0.053 | [16] 0.036 | [17] 0.006 | [18] -0.036 | [19] 0.019 | [20] 0
